Assay outcomes deposited in PubChem by several laboratories.
aSyn 5UTR inh: 5' untranslated region of α-synuclein, MLPCN primary screen; alpha-synuclein 5'UTR reporter, inhibitor activity; inhibition, % (tested at 7.5 µM); 300,000 compounds, 0.82% hits; in the data active means inhibition above about 60%;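 further: H4 neuroglioblastoma cells stably carrying SNCA 5'UTR luciferase fusion; 0% = DMSO wells and 100% = positive control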
Gli-Sufu block: antagonists of Gli-Sufu signaling; Sufu-KO-LIGHT fibroblasts, Gli luciferase reporter luminescence; inhibition, % at 5 µM; 340,000 compounds, 0.74% hits; AID 588413;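 active means inhibition above about 55%, limit read from the data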;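 further: 0% = DMSO-treated cells and 100% = wells with medium but no cells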
KLF5 inh: kruppel-like factor 5 inhibition; DLD-1 KLF5 promoter-luciferase reporter, luminescence; inhibition, % at 5 µM; AID 1700; 290,000 compounds, 0.23% hits;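 active means inhibition above a per-plate limit of that plate's mean compound inhibition plus 3 SD, cut at about 60% in these data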;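 further: 0% = DMSO wells and 100% = LY294002 at 200 µM; higher means less KLF5 promoter-driven luciferase light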
Jurkat NFkB inh: lowers PMA/ionomycin-induced NF-kB signal in Jurkat cells. PMA/ionomycin-induced NF-kB luciferase reporter, luminescence. inhibition, % at 4 µM. 330,000 compounds, 0.53% hits; in the data active means inhibition above about 50%
Mdm2-MdmX inh: human Mdm2/MdmX binding inhibition | O15151+Q00987 | SaOS-2 split-luciferase Mdm2/MdmX complementation, luminescence | inhibition, % at 8 µM | 330,000 compounds, 3% hits | AID 485346;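 active means inhibition of at least 50% at 8 µM in the primary screen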
Target sequence (O15151 whole entry, looked up): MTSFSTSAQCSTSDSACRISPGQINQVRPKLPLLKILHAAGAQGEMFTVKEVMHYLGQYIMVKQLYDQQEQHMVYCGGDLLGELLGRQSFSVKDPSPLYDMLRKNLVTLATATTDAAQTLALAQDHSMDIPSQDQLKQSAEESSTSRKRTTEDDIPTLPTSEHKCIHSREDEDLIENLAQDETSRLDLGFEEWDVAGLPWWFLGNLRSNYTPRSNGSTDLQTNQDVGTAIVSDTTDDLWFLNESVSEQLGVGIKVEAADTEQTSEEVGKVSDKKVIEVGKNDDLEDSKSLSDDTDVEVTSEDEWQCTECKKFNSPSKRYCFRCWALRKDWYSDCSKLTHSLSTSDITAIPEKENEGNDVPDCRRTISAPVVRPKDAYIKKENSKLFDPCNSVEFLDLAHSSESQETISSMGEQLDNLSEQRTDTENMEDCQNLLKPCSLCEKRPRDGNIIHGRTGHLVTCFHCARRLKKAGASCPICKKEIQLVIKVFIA
Target sequence (Q00987 whole entry, looked up): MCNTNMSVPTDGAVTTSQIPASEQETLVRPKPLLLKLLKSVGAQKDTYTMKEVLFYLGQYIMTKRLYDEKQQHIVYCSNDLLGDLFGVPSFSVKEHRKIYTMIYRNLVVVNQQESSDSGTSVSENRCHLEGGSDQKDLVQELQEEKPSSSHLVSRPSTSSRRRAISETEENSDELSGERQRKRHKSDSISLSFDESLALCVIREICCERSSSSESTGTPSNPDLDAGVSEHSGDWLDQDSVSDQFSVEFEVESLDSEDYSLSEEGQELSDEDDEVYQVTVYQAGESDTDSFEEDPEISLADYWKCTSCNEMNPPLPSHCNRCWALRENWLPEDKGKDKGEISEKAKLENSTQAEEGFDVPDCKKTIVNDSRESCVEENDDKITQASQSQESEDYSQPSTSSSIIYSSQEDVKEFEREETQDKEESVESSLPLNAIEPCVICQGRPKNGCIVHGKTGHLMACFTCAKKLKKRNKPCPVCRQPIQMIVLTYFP
697 NFkB inh: inhibitors of the PMA/ionomycin-induced NF-kB reporter in 697 B cells; inhibition, % at 4 µM; AID 435022; 697 B-cell NF-kB luciferase reporter, 16 h; 330,000 compounds, 0.33% hits; in the data active means inhibition above about 35%
Mdm2-MdmX conf: confirmation of human Mdm2/MdmX interaction inhibitors. 10,000 compounds, 55% hits. inhibition, % at 8 µM. Mdm2-MdmX binding, luminescent assay. AID 489028. shares compounds with Mdm2-MdmX inh; in the data active means inhibition above about 40%
FLuc counter: counter-screen for Mdm2/MdmX inhibitors: full-length luciferase; shares compounds with Mdm2-MdmX inh; SaOS-2 full-length luciferase counterscreen, luminescence; inhibition, % at 8 µM; 6,200 compounds, 77% hits;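 active means mean inhibition at 8 µM reaching about 37%, which flags the compound as non-specific, limit read from the data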;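 further: p53-null SaOS-2 cells with luciferase driven by a doxycycline-inducible promoter; compound on cells about two nights before reading with doxycycline added after day one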
* marks the source's active call; other numbers are inactive results; / = not tested or not shown. Compounds with a hit are over-represented: about 4.1% of the library has one in this group of screens.

SMILES | aSyn 5UTR inh | Gli-Sufu block | KLF5 inh | Jurkat NFkB inh | Mdm2-MdmX inh | 697 NFkB inh | Mdm2-MdmX conf | others
c1ccc([C@H]2CNCCN2CCc2cccc3ccccc23)cc1 | / | 0.7 | / | 10.5 | 57.1* | 14.1 | 21.8
COc1ccc(CCC(=O)Nc2cccc(S(=O)(=O)N3CCCCCC3)c2)cc1OC | / | 0.1 | / | -3.9 | 21.6 | -8.5 | /
COc1c(C)cc(Br)cc1C(=O)Nc1ccc(Cc2ccncc2)cc1 | 20.8 | 15.1 | -23.8 | 16.4 | 17.8 | -13.2 | /
CC(Oc1ccccc1F)C(=O)Nc1ccc2ccccc2c1 (centres undefined) | 2.0 | -2.4 | -3.3 | -66.8 | 68.1* | -181.6 | 62.7* | FLuc counter=65.8*
Cc1ccc(N2CC(C(=O)Nc3ccc(S(=O)(=O)N4CCOCC4)cc3)CC2=O)cc1Cl (centres undefined) | 16.5 | 10.0 | / | 3.7 | 2.3 | 2.3 | /
CN(C)c1ccc(C(=O)OCC(=O)Nc2ccc(S(N)(=O)=O)cc2)cc1 | 0.8 | -5.8 | 1.4 | 2.8 | 52.9* | 13.0 | -11.9
COc1ccc2cc3cc(C(=O)N(C)C4CCCCC4)oc3nc2c1 | 6.7 | -69.4 | -171.7 | -135.9 | -151.1 | -212.7 | /
COCC(C)NC(=O)c1cc2cccc([N+](=O)[O-])c2[nH]1 (centres undefined) | -7.9 | 0.7 | -14.4 | 1.2 | 5.5 | -18.8 | /
O=C(CCC(=O)c1ccc(F)cc1)NC1CCCN(Cc2ccccc2F)C1 (centres undefined) | 15.5 | 4.5 | -21.1 | 0.0 | -21.0 | -11.3 | /
COCCNC(=O)c1ccc2c(c1)S(=O)(=O)c1cc(Cl)ccc1C2=O | / | -11.8 | / | -7.7 | 29.9 | 6.1 | /
CC[C@]12c3[nH]c4cc(CCC(=O)N(C)C)ccc4c3CCN1C(=O)[C@@H](CC(=O)NCC13CC4CC(CC(C4)C1)C3)C[C@@H]2C(=O)N1CCN(C(=O)c2ccco2)CC1 | / | 16.7 | / | / | 50.2* | 24.3 | 31.2
O=C(CNC(=O)c1sc2ccccc2c1Cl)OCc1ccccc1 | 0.0 | -5.3 | -7.5 | -6.1 | 2.4 | 23.2 | /
O=C(N/N=C/c1cc(Br)ccc1O)c1cccc(N2CCCC2=O)c1 | 68.4* | 40.6 | 13.9 | 13.7 | 53.8* | -37.6 | 64.7* | FLuc counter=31.4
Cc1ccc(-c2nnc(N3CCN(c4ccccn4)CC3)c3ccccc23)cc1 | 37.4 | 17.8 | -19.9 | 12.2 | 56.9* | 4.9 | 53.6* | FLuc counter=48.3*
Clc1ccccc1OCc1nc(-c2ccccn2)no1 | -47.9 | -118.4 | -163.7 | -100.8 | -142.1 | -204.3 | /
CCc1ccc(O)c(CNCCNCc2cc(CC)ccc2O)c1 | 53.0 | 28.1 | / | 31.1 | 72.0* | -5.8 | 37.4
CCCn1c(=O)c(C(=O)NCc2ccccn2)c(O)c2ccccc21 | / | -8.9 | -25.4 | -18.4 | 62.9* | 4.3 | 33.1
O=C(NCc1ccccc1)C(=O)NCC1OCCCN1S(=O)(=O)c1cccs1 (centres undefined) | 2.0 | -8.6 | -52.3 | 8.6 | -1.1 | -3.7 | /
Nc1c(C(=O)Nc2nc3ccccc3s2)sc2nc(-c3cccs3)ccc12 | 105.7* | -13.0 | -71.1 | -17.5 | 86.8* | -1.2 | -45.5
O=C1CCCN1CC(O)CS(=O)(=O)Cc1ccc(Cl)c(Cl)c1 (centres undefined) | 5.1 | 9.7 | -27.5 | -0.6 | 7.9 | 0.7 | /
CCOC(=O)c1cc(-c2cccc([N+](=O)[O-])c2)n[nH]1 | -16.6 | 3.4 | 0.8 | -2.1 | -3.7 | -3.5 | /
CC(C)C[C@H]1CN=C(Nc2ccccc2)N1CC1CCCC1 | -6.7 | 15.3 | -25.4 | 8.8 | 13.1 | 12.7 | /
FC(F)(F)c1ccc(-c2nnc(-c3ccccn3)c(-c3ccccn3)n2)nc1 | 2.8 | 3.3 | -7.2 | 11.7 | -22.1 | 23.9 | /
Cc1ccccc1-c1cc(C(=O)Nc2nc3c(s2)CCCC3)c2ccccc2n1 | -3.7 | -11.7 | -24.5 | 14.0 | 61.9* | -21.9 | 47.9* | FLuc counter=34.9
O=C(/C=C/c1ccc2ccccc2n1)N1CCN(S(=O)(=O)c2ccccc2F)CC1 | 41.2 | 18.1 | -0.9 | 11.4 | 75.6* | 15.4 | 79.8* | FLuc counter=25.5
